Gal4-VP16 FLuc: inhibits Gal4-VP16 luciferase reporter, ROR gamma counter-screen | Drosophila S2 Gal4-VP16 UAS-luciferase, luminescence, 20 h | Potency, µM (doses to about 53.6 µM), for the others: at the highest dose activity, negative = inhibition, most hits filed as inhibitors | actives 3.5% (n = 310,000) | AID 2546;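 further: Gal4-VP16 expression switched on by copper sulfate through the metallothionein promoter; on the % scale 0 is the no-effect control and ±100 the full control effect; nearly all actives have a fitted effect of over 50% in size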
SW480 rereplic: induces DNA re-replication in SW480 colon adenocarcinoma cells | SW480 DNA re-replication, Hoechst DNA content imaging, 48 h | Potency, µM (series often up to 46.1 µM), without a hit: top-dose re-replication activation, actives largely listed as activators | actives 1.8% (n = 340,000) | AID 624297; further: % of control where 0% means no effect; nearly all actives have a fitted effect of over 55% in size
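Hoechst fluorescence of nuclei (405 nm excitation, 500-530 nm emission) measured by plate-scanning imager after 48 hr compound exposure at 37 C; re-replication scored as increased number of nuclei with elevated intensity.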
ELG1 repair inh: inhibitors of ELG1-dependent DNA repair in HEK293T cells. AID 504467. Potency, µM (top dose mostly 46.1 µM), for inactives: at the top dose activity change, negative = inhibition, actives largely listed as inhibitors. HEK293T ELG1-luciferase reporter, luminescence, 16 h; DNA damage induced by 5-fluorouridine. actives 2.3% (n = 330,000); further: on the % scale 0 is the no-effect control and ±100 the full control effect; nearly all actives have a fitted effect of over 55% in size
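Quantitative HTS, concentration-response format. 2,000 cells/well co-treated with 5-fluorouridine and compound, 16 hr in 5% CO2 at 37 °C; ONE-Glo luminescence read after 30 min.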
MCF10A rerep: DNA re-replication induction in MCF 10a cells | MCF 10A DNA re-replication, Hoechst nuclear intensity, 48 h | Potency, µM (titrated, usually from 46.1 µM), inactives show top-dose activity, positive = re-replication, hits mostly activators | actives 2.9% (n = 350,000); further: % of control where 0% means no effect; nearly all actives have a fitted effect of over 50% in size
RORg inh: ROR gamma (mouse) transcription inhibition | P51450 | Drosophila S2 Gal4-RORgamma UAS-luciferase reporter, 20 h | Potency, µM (series often up to 53.6 µM), without a hit: top-dose activity change, negative = inhibition, most hits filed as inhibitors | actives 5.4% (n = 310,000) | AID 2551; further: on the % scale 0 is the no-effect control and ±100 the full control effect; nearly all actives have a fitted effect of over 60% in size
Target sequence (P51450 whole entry, looked up, the tested form may be a part): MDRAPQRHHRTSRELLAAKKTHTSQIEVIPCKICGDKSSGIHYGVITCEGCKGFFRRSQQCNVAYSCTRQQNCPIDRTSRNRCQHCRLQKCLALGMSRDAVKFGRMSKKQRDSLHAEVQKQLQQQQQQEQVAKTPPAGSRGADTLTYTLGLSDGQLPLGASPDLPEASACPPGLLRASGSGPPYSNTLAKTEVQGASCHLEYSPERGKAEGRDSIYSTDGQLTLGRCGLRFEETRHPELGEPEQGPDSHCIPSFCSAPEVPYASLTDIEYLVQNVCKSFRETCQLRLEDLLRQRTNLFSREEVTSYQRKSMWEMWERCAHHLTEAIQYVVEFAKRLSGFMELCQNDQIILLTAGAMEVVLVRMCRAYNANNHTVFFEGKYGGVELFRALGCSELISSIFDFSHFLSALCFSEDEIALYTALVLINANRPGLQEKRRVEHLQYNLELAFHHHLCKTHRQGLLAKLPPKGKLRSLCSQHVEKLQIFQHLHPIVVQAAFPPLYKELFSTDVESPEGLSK
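Drosophila Schneider cells stably carrying a metallothionein-driven Gal4 DBD–ROR gamma fusion and a UAS-Photinus luciferase reporter were exposed to compound for 1 hr, then induced with copper sulfate (700 uM final) for 20 hr at ambient temperature before luminescence reading.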
Starred values were filed as active, the others as inactive; ? = inconclusive; . = no result shown; [ ] = dose if it differs, or a comment. Hits are enriched below; roughly 10% of the tested compounds scored in any of these assays. The call rests on the fitted dose curve; in most records, active means well fitted curve in the direction sought with a large enough effect; inconclusive means small, poorly fitted or top-dose-only effect, or another doubt; inactive means no such curve, though single readings can be large; an effect the other way counts as inactive or inconclusive. Potency means the concentration at half of the fitted maximal effect.

SMILES	Gal4-VP16 FLuc	SW480 rereplic	ELG1 repair inh	MCF10A rerep	RORg inh
CCOC(=O)N1CCN(C(=O)CCCn2c(=S)[nH]c3ccccc3c2=O)CC1	-13%	-6%	.	-8%	-3%
CCN(CC)S(=O)(=O)c1cccc(C(=O)N/N=C/c2ccccn2)c1	?	-3%	-14%	7%	8.9µM*
CN(/N=C/c1ccc2c(c1)OCO2)c1ccccc1	18µM*	-5%	?	1%	-44%
COc1cccc(NC(=O)c2cc3ccccc3oc2=O)c1	10µM*	-12%	?	1%	6.3µM*
O=C(Nc1cc2c(cc1Br)OCCO2)c1cccnc1	2%	2%	18%	-36%	?
O=C1NCCCC2c3c(cc(Br)c(O)c3Br)OC12N1CCOCC1 (stereo unspecified)	1%	-3%	?	6%	21%
Cc1cc(Cl)c(S(=O)(=O)NC(C(=O)O)C(C)C)cc1OCC(=O)NC1CCCCC1 (stereo unspecified)	-3%	-5%	7%	4%	-1%
Oc1c(Cl)cc(Cl)c2cccnc12	?	3.8µM*	2.3µM*	6.7µM*	0.079µM*
COc1cccc(NC(=O)CCNS(=O)(=O)c2ccc(Br)s2)c1	7%	5%	-26%	3%	33%
CCN1CCN(S(=O)(=O)c2ccc(Cl)c(C(=O)NCCc3ccccc3)c2)CC1	.	15µM*	?	5%	.
CCOC(=O)CC(=O)CSc1nc2c(sc(=S)n2-c2ccccc2)c(=O)[nH]1	-6%	4%	-3%	16µM*	21%
Cc1cccc(NC(=S)NC(=O)c2ccco2)c1C	11µM*	-2%	?	12%	3.5µM*
COc1ccc(NC(=O)c2ccc3c(=O)n4c(nc3c2)CCCCC4)cc1	-5%	5%	?	5%	-20%
O=C(c1cc[n+]([O-])cc1)N1CCCC(N2CCN(c3cccc(C(F)(F)F)c3)CC2)C1 (stereo unspecified)	-65%	-2%	-19%	2%	1.3µM*
COc1ccc(C(=O)NC(=S)Nc2ccc(CN3CCOCC3)cc2)cc1Cl	?	-4%	?	0%	13µM*
COc1ccc(OC)c(Nc2ncnc3c2cnn3-c2cccc(C)c2)c1	-5%	7.3µM*	?	?	?
CC(C)=CCC[C@](C)(O[C@@H]1O[C@H](CO[C@@H]2O[C@H](CO)[C@@H](O)[C@H](O)[C@H]2O)[C@@H](O)[C@H](O)[C@H]1O)C1CC[C@]2(C)C1C(=O)CC1[C@@]3(C)CC[C@H](O[C@H]4O[C@@H](CO)[C@H](O)[C@@H](O)[C@@H]4O)C(C)(C)C3CC[C@]12C (stereo partly specified)	.	-43%	?	-11%	.
O=C1CCC[C@@H](C2=CCCCC2=O)C1	-7%[10 µM]	.	.	.	25%[10 µM]
CCN(CC(=O)Nc1cc(S(=O)(=O)N2CCOCC2)ccc1Cl)Cc1ccccc1	.	-15%	18µM*	?	.
Cc1ccsc1C(=O)NC(C)c1ccccc1 (stereo unspecified)	-12%	-16%	?	-20%	-38%
Cc1ccc([N+](=O)[O-])cc1NC(=O)c1ccc2c(c1)OCO2	-16%	-5%	-2%	2%	17%
NC(=O)CC(NC(=O)c1ccccc1)c1ccc(NC2CCCCC2)c([N+](=O)[O-])c1 (stereo unspecified)	?	1%	7%	-4%	18%
CCOc1ccc(N2C(=O)CC(Sc3nc(CC(C)C)ccc3C#N)C2=O)cc1 (stereo unspecified)	1%	5.8µM*	2%	?	-32%
COc1c(NC=O)c2c(c([N+](=O)[O-])c1OC)C(=O)OC2	.	-3%	.	3%	.
Oc1oc(-c2cccc3ccccc23)nc1/C=N/c1nccs1	13µM*	1%	13%	17%	8.9µM*
SMILES	Gal4-VP16 FLuc	SW480 rereplic	ELG1 repair inh	MCF10A rerep	RORg inh
Cc1cccc(C(=O)Nc2nnc(-c3cccnc3)o2)c1	1.3µM*	3%	-23%	-7%	0.71µM*
O=C1CC[C@@H]2CC(N3CCN(c4ccccc4)CC3)C[C@@H]3CCN1[C@H]23 (stereo partly specified)	.	?	.	-9%	.
COC(=O)c1ccccc1NC(=S)NC(=O)COc1ccccc1Cl	?	1%	-2%	13%	10µM*
COC(=O)c1ccc(NC(=O)c2cccc(Cl)c2)o1	?	-8%	26%	2%	1%
O=C1CC(c2ccc(F)cc2)Sc2ccccc2N1 (stereo unspecified)	-5%	0%	26%	?	6%
C/C(=N\NC(=O)CSc1ncccn1)c1ccc2c(c1)OCCO2	-3%	3%	20%	-2%	?
O=c1ccn([C@@H]2O[C@H](CNCC3=Cc4cc(O)ccc4OC3)[C@@H](O)[C@H]2O)c(=O)[nH]1	.	0%	.	32%	.
Cc1cc(-c2nnc(CCC(=O)N(C)C(C)c3cccs3)o2)no1 (stereo unspecified)	6%	4%	11%	-4%	32%
c1ccc(-c2ccc(-c3nc(-c4ccncc4)no3)cc2)cc1	-3%	15%	?	15µM*	14%
CCCc1ccc(NC(C)C(=O)Nc2ccc(S(=O)(=O)N3CCOCC3)cc2)cc1 (stereo unspecified)	.	-1%	1%	9%	.
COc1ccc2cc(-c3ccccc3)c(=O)oc2c1	?	14%	?	13%	-39%
CC1=NN(c2nc(-c3ccc(C)cc3)cs2)C(=O)C1N=Nc1ccccc1O (stereo unspecified)	3%	0.73µM*	?	?	3%
Cc1ccc(/C=N/n2c(-c3ccncc3)n[nH]c2=S)s1	-2%	1%	-15%	8%	?
CCCC(=O)O[C@]1(C(=O)CO)CCC2[C@@H]3CCC4=CC(=O)CC[C@]4(C)C3C(O)C[C@]21C (stereo partly specified)	-3%	2%	.	7%	21%
CCC(C(=O)C(C)C(O)C(C)CCc1ccc(C)c(O)c1C(=O)O)C1OC(CC)(C2CC[C@@](O)(CC)C(C)O2)CC1C (stereo partly specified)	10µM*	?	.	?	?
COc1cc2cc3c4c(cc(OC)c(OC)c4c2cc1OC)CCN3C	-6%	.	.	.	2.8µM*
CCCOc1ccc(C(=O)Nc2ccc(NC(=O)c3cccs3)cc2)cc1	-7%	-19%	1%	-19%	6%
CCC(=O)OCCNc1cc(Sc2nc3ccccc3[nH]2)c2nonc2c1[N+](=O)[O-]	4.5µM*	10µM*	-11%	1.3µM*	3.2µM*
Fc1ccc(-c2n[nH]c(=S)n2-c2ccc3c(c2)OCCO3)cc1	-25%	1%	12%	-6%	13µM*
O=C(Nc1nc2ccc(C(=O)N3CCCCC3)cc2s1)C1CCCCC1	-10%	6.5µM*	?	4.1µM*	-2%

Screening data deposited in PubChem BioAssay by National Center for Advancing Translational Sciences (NCATS).
